Sampled rows, rich in hits. Any-hit rate of the full collection: about 7.3%.
FMDV inh: antivirals against foot and mouth disease virus | Potency, µM (doses to about 57.9 µM), for the others: at the top dose activity change, negative = inhibition, hits mostly inhibitors | hit rate 1.2% among 410,000 | FMDV antiviral cell-based qHTS; calls by dose curve; tested in HEK293T cells; note: read-out not given here; potency is the fitted concentration of half-maximal effect; nearly all actives have a fitted effect of over 45% in size
HCMV antiviral: human cytomegalovirus inhibition; HFF cells, HCMV-luciferase reporter, 72 h; stronger effect = lower value; activity change, negative = inhibition, % at 57.5 µM; hit rate 4.5% among 410,000; in the data active = activity change below about -60%; inconclusive = no clear call, values can overlap the other calls; inactive = above about -39%
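Screen run at 2 compound doses on HFFs infected with reporter HCMV, MOI 1 PFU/cell. Luciferase activity from cell lysates at 72 h post infection gave inhibition relative to buffer-only and Salinomycin wells.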
HCV inhibitor: blocks hepatitis C virus; Potency, µM (series often up to 41.8 µM), without a hit: at the highest dose activity change, negative = inhibition, actives largely listed as inhibitors; hit rate 3.4% among 340,000; Huh7.5.1 HCVcc-Cre infection, luciferase reporter, 44 h; AID 651820; active = well fitted inhibition curve with a large enough effect; inconclusive = small, poorly fitted or top-dose-only effect, or another doubt; inactive = no such curve, though single readings can be large or run the other way; note: potency is the fitted concentration of half-maximal effect
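HCVcc-Cre virus at an moi near 0.5 was added right after compound to cells cultured 4 h from seeding (1,000 cells/well). Luciferase activity was determined 44 h later, 15 min after substrate addition at RT.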
VACV Venus inh: vaccinia inhibition (Venus reporter) | Vaccinia virus Venus reporter expression, fluorescence | Potency, µM (doses to about 36.5 µM), inactives show top-dose activity change, negative = inhibition, usual class: inhibitors | hit rate 0.46% among 330,000; calls by dose curve; tested in A549 cells; note: potency is the fitted concentration of half-maximal effect; nearly all actives have a fitted effect of over 30% in size
VACV mCherry inh: vaccinia inhibition (mCherry reporter) | Vaccinia virus mCherry reporter infection, fluorescence | Potency, µM (highest dose often 36.5 µM), for inactives: at the highest dose activity change, negative = inhibition, most hits filed as inhibitors | hit rate 0.63% among 310,000 | AID 720579; calls by dose curve; tested in A549 cells; note: potency is the fitted concentration of half-maximal effect; nearly all actives have a fitted effect of over 35% in size
The depositor's hits bear a star; i = inactive; ? = inconclusive; nt = not tested or not shown; + = active, no number; ! = not active in a repeat. % is set by controls: 0 for no effect and ±100 for the full control effect.

SMILES | FMDV inh | HCMV antiviral | HCV inhibitor | VACV Venus inh | VACV mCherry inh
COc1ccc(Nc2c3c(nc4ccc(C)cc24)CCC3)cc1 | ? | -81* | ? | nt | nt
CCOC(=O)C1=C(CNCc2ccccc2)NC(=O)NC1c1ccc(C)cc1 (configuration not stated) | -22% | -70* | nt | -12% | -15%
Clc1ccc(-c2cn(-c3ccccc3)c3[n+]2CCS3)cc1 | -16% | -72* | -23% | -4% | -3%
COc1ccc(S(=O)(=O)N2CCCOC2CNC(=O)C(=O)NCCc2ccco2)cc1C (configuration not stated) | 4% | -5 | -26% | -14% | -10%
Cc1ccc(-n2nc(CO)c(C(=O)NCc3cccnc3)n2)cc1 | ? | 50 | nt | -7% | -8%
O=C(CSc1nc(Nc2ccc(F)cc2)c2ccccc2n1)c1ccc(F)cc1 | -23% | 30 | nt | -13% | -10%
CCC(=O)N1CCc2cc(S(=O)(=O)N3CCN(c4ccccc4Cl)CC3)ccc21 | 1% | -28 | 9% | -14% | -16%
Cc1ccc(N(C(=O)CNC(=O)c2ccco2)C(C(=O)NC2CCCC2)c2ccncc2)cc1C (configuration not stated) | -3% | -67* | 21% | 2% | 12%
CNc1ccc2ncc(-c3ccc(OC)c(OC)c3)n2n1 | -4% | -83* | nt | ? | -5%
CCOC(=O)C(C)Nc1ncnc2onc(C)c12 (configuration not stated) | -9% | 12 | nt | 1% | -9%
Cc1ccc(C(CC(=O)Nc2ccc(F)c(Cl)c2)N2Cc3ccccc3C2=O)cc1 (configuration not stated) | 3% | -104* | nt | -4% | 2%
Fc1ccc(CN2CCCCCCC2)cc1 | -21% | 6 | 3% | -13% | -13%
O=C(Nc1ccc2c(c1)nc1n2CCN(Cc2ccccc2)C1)NC1CCCCC1 | 23% | -39 | -17% | -3% | -3%
CN1/C(=N\O)c2cccc3cccc1c23 | -11% | -60* | -27% | -20% | nt
CCOC(=O)c1cc(-c2ccc(OC)c(S(=O)(=O)NC3CCCCC3)c2)on1 | 69% | -69* | nt | -8% | -7%
COc1ccc(C(=O)NC2CCCCCC2)cc1S(=O)(=O)N1CCCc2ccccc21 | 19% | -62* | ? | -10% | -11%
CNC(=O)c1ccsc1NC(=O)c1sc2ccccc2c1Cl | 6% | 149 | 11µM* | -4% | 8%
O=C(Cn1c(=O)n(-c2ccc(Cl)cc2)c(=O)c2sc3ccccc3c21)NC1CCCC1 | -23% | 8 | nt | ? | -24%
CN1CCC(=C(c2ccccc2)c2ccc(Br)cc2)CC1 | 0% | ? | 8.9µM* | nt | nt
COc1cc(C(=O)Oc2ccccc2/C=N/NC(=O)c2ccc(Cl)cc2)cc(OC)c1OC | 7% | -99* | 2.8µM* | ? | ?
CC(C)(C)C(=O)Nc1ccc(S(=O)(=O)NC2=NCCCCC2)cc1 | -12% | 0 | 7% | nt | nt
ClCCN1CCN(c2ccnc3cc(Cl)ccc23)CC1 | -26% | -40 | -14% | nt | nt
COc1ccc(-c2nc(CN3CCC(C(=O)NCc4ccc(F)cc4)CC3)c(C)o2)cc1OC | 9% | 4 | nt | -17% | -16%
CN(C(=O)/C=C/c1ccc([N+](=O)[O-])s1)c1ccccc1 | ? | ? | 22µM* | nt | nt
Cc1ccc(/C(N)=N/OC(=O)N2CCOCC2)cc1 | nt | -85* | ? | -25% | -20%
SMILES | FMDV inh | HCMV antiviral | HCV inhibitor | VACV Venus inh | VACV mCherry inh
Brc1ccc(CSc2nccn2-c2ccccc2)cc1 | 0% | -73* | -3% | ? | nt
Cc1cccc(N2CCN(C(=O)CCN3C(=S)NC(C)(C)CC3C)CC2)c1C (configuration not stated) | ? | ? | ? | -11% | -21%
Cc1ccc(CNC(=O)c2cc(=O)c3cc(C)cc(C)c3o2)cc1 | -1% | 12 | nt | -14% | -6%
CCC(=O)Nc1ccc(NC(=O)c2ccco2)c(OC)c1 | 73% | 48 | -19% | -6% | -15%
CCN(CC)CCC(O)(c1ccc2c(c1)OCO2)c1cc(OC)c(OC)c(OC)c1 (configuration not stated) | 7% | 11 | -6% | -6% | -15%
CCc1ccccc1NC(=O)Cn1c(-c2nonc2N)nc2ccccc21 | -20% | 60 | nt | 3% | 6%
CC12CCC(=O)N1C(C(=O)Nc1nc(-c3ccccc3Cl)cs1)CS2 (configuration not stated) | -11% | 2 | 10µM* | ? | ?
Fc1ccc(Nc2nc(-c3ccncc3)nc3ccccc23)cc1F | ? | 12 | 11µM* | nt | nt
Cc1cc(C)cc(NC(=O)COC(=O)CC2CCCC2)c1 | -11% | -35 | -11% | -6% | -15%
Cc1cccc(-n2ncc3c(N4CCCC(C)C4)ncnc32)c1 (configuration not stated) | 25µM* | -35 | nt | 2% | -6%
CC(=O)Nc1cccc(NC(=O)c2cccc(S(=O)(=O)N3CCN(Cc4ccccc4)CC3)c2)c1 | -11% | -14 | ? | -13% | -18%
Cc1ccc(C(=O)NC(C)c2ccc(-n3ccnc3)cc2)o1 (configuration not stated) | -9% | -3 | 23% | -5% | -8%
COc1ccc(CN2C[C@H](Sc3nc4ccccc4[nH]3)C[C@H]2C(=O)N(C)C)c2ccccc12 | 1% | nt | nt | -1% | -17%
COc1cc(NS(C)(=O)=O)ccc1Nc1c2ccccc2nc2ccccc12 | -18% | -97* | 0.89µM* | ? | 0.5µM*
C#CCN1C=CC(=O)[C@@H](OC(=O)Nc2ccc(C)cc2)[C@H]1c1ccccc1Br | -14% | -19 | -2% | ? | -19%
Clc1cccc(Nc2nc(-c3ccncc3)nc3ccccc23)c1 | -20% | 3 | ? | -12% | 0%
COc1ccc(Cn2cnc3cnc(Nc4ccc(NC(C)=O)cc4)cc32)cc1OC | nt | -72* | nt | nt | nt
CCN(CCN(C)C)C(=O)C1CCN(S(=O)(=O)c2c(C)noc2/C=C/c2ccccc2F)CC1 | -4% | -99*! | ? | ? | i
N=c1nc(-c2ccccc2)n(-c2ccccc2)s1 | nt | nt | nt | -14% | 22%
CCc1cc2c(cc3c(=O)n(CC(=O)N4CCN(c5cccc(C)c5C)CC4)nc(CC)n32)s1 | -10% | -3 | nt | -8% | -14%
CCC(=O)Nc1cccc(C(=O)OC)c1 | 8% | -35 | 0% | -12% | -16%
Cc1ccc(Cl)cc1N1CCN(C(=O)c2cc3c(=O)n(C)c4ccccc4c3n2C)CC1 | 8.9µM* | -79* | 20% | -25% | ?
Nc1c(C(=O)NCc2ccco2)c2nc3ccccc3nc2n1CCc1ccccc1 | -5% | -69* | ? | nt | nt
FC(F)(F)c1ccc(CSc2nccn2-c2ccccc2)cc1 | 0% | 6 | 2% | -17% | -7%
